Screens: PubChem BioAssay, National Center for Advancing Translational Sciences (NCATS)
Tau filament bind = tau filament binding. P10636. recombinant tau filaments, thioflavin S fluorescence, 15 h; filaments grown with octadecylsulfate alongside compound. Potency, µM (titrated, usually from 57.1 µM). 2% of 71,000 active;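 note: actives lower thioflavin S fluorescence by blocking filaments or displacing dye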
Target sequence (P10636 whole entry, looked up): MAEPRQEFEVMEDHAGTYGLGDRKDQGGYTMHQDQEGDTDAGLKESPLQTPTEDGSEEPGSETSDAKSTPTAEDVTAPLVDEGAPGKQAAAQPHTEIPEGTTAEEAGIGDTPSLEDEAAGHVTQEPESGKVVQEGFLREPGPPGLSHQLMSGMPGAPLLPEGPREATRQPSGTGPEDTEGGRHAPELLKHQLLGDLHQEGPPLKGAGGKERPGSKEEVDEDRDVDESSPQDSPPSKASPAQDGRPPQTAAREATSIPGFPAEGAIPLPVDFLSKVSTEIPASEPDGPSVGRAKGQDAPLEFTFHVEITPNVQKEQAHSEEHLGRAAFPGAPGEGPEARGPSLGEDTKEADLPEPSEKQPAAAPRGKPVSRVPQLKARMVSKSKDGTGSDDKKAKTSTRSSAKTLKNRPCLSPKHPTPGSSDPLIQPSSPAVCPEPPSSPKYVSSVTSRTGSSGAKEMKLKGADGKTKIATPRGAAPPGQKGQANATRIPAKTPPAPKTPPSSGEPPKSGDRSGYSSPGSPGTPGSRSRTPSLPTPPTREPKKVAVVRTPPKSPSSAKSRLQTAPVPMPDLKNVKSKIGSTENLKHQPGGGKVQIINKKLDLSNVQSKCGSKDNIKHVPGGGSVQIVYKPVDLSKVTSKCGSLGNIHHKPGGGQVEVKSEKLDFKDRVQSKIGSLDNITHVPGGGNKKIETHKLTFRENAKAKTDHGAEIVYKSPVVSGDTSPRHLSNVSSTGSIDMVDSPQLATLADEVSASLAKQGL
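Assay mix: 1 uM His-tagged tau, 30 uM sodium octadecylsulfate, thioflavine S dye in HEPES/NaCl/DTT buffer. Compound is added prior to the inducer. Fluorescence after 15 h at 37 C.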
USP2a inhib = USP2a (human) protease inhibition; O75604; USP2a enzymatic assay, qHTS inhibition; Potency, µM (highest dose often 38.3 µM), actives largely listed as inhibitors; 0.1% of 60,000 active; AID 927; note: nearly all actives have a fitted effect of over 60% in size
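20 nM USP2 core + cpd, 30 min RT; add 20 nM Ub-PLA2/20 uM NBD C6-HPC; read Ex460/Em535 at 0 h and 2.5 h. Normalized to NEM; qHTS curve fit/classification.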
Hsp90 Hop PPI = changes Hsp90-Hop TPR2A binding signal, up or down; AlphaScreen TPR2A-His6 binding biotin-Hsp90 C-terminal peptide; Potency, µM (series often up to 57 µM); 0.44% of 71,000 active; AID 595; active = well fitted curve in either direction with a large enough effect; inconclusive = small, poorly fitted or top-dose-only effect, or another doubt
PK Bst = modulators of Bacillus stearothermophilus pyruvate kinase; Potency, µM; 1.2% of 51,000 active; AID 361; purified pyruvate kinase, luminescence ATP production; ribose 5-phosphate activator present at AC10; in the data active = potency below about 11 µM; inconclusive = mostly about 12 µM to 25 µM;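 the screen sought inhibitors and activators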
ALOX15 inhib = 15-hLO (ALOX15) enzyme inhibition | P16050 | purified 15hLO-1, xylenol orange hydroperoxide absorbance | Potency, µM (highest dose often 57.1 µM), usual class: inhibitors | 1.4% of 74,000 active | AID 887; note: nearly all actives have a fitted effect of over 55% in size
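Compounds were preincubated 15 min at room temperature with 40 nM purified human enzyme (25 mM Hepes pH 7.5, 0.01% Triton X-100); 50 uM arachidonic acid reacted 6 min. Fe-xylenol orange detection, 30 min, absorbance ratio 573/405 nm.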
GBA activity = alters purified human glucocerebrosidase activity; purified enzyme, resorufin glucoside fluorescence (screen aimed at inhibitors), 20 min; Potency, µM; 1.1% of 48,000 active; in the data active = potency below about 15 µM; inconclusive = mostly about 16 µM to 33 µM;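 note: the screen sought inhibitors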
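Compounds titrated against 0.2 nM normal enzyme, 30 uM resorufin beta-D-glucopyranoside substrate, citrate/phosphate buffer with taurocholate and tween-20, pH 5.9. Reaction ran 20 min at room temperature; fluorescence (Ex 548/Em 600) gave AC50.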
Large screens that a line does not name were inactive. Sampled rows, rich in hits. Any-hit rate of the full collection: about 4.6%. Unless noted, calls come from the whole dose curve; as a rule, active = well fitted curve in the direction sought with a large enough effect; inconclusive = small, poorly fitted or top-dose-only effect, or another doubt; inactive = no such curve, though single readings can be large; an effect the other way counts as inactive or inconclusive.

Cc1ccc(C(=O)NCc2nnc(SCC(=O)Nc3sc4c(c3C#N)CCCC4)n2C)cc1	none
Cc1ccccc1Cn1c(CN2CCN(c3ccc(F)cc3)CC2)nc2c1c(=O)n(C)c(=O)n2C	ALOX15 inhib 20µM (no result: USP2a inhib, PK Bst, GBA activity)
CCOC(=O)c1[nH]cnc1C(=O)Nc1ccccn1	none (no result: PK Bst, GBA activity)
O=c1c2ccccc2nnn1CSc1nnc(-c2cccnc2)n1-c1ccccc1F	none
O=C1c2ccccc2-c2nc3ncnn3c(-c3ccccc3Cl)c21	Tau filament bind 13µM (no result: USP2a inhib, PK Bst, GBA activity)
COc1ccc2nc(N3CCC(O)CC3)c(C#N)cc2c1	none (no result: PK Bst, GBA activity)
COc1ccc2nc(N3CCC(C)CC3)c(C#N)cc2c1	Hsp90 Hop PPI 25µM (no result: USP2a inhib, PK Bst)
Cc1cc(N=Cc2c(O)ccc3ccccc23)no1	none (no result: PK Bst, GBA activity)
COc1cccc(NC(=O)N(CCCN2CCOCC2)C(C)c2cc3cccc(OC)c3o2)c1 (stereo unspecified)	GBA activity 9.6
O=c1c2ccccc2nc2n1CCS2	none
COc1ccc(CN2C(=O)CN=C2Nc2cccc(C)c2C)cc1	none
Cc1cc(C)c2c(N)c(C(=O)N3CCCCCC3)sc2n1	none
COc1cc(Cl)c(S(=O)(=O)N2CCOCC2)cc1Cl	none
CCOC(=O)C1CCCN(C(=O)CCC(=O)Nc2ccc3nc(N4CCOCC4)cc(C)c3c2)C1 (stereo unspecified)	GBA activity 2.6
Cc1ccc(C(=O)Nc2ccc(Cl)cn2)cc1	PK Bst 9.1
COC(=O)c1ccccc1NC(=O)CN1CCN(C23CC4CC(CC(C4)C2)C3)CC1	none
CN(C(=O)c1ccncc1)c1nnc(-c2ccccn2)s1	none
Cc1ccc2c(c1)-c1c(ssc1=S)C(C)(C)N2C(=O)CSc1nncn1C	Tau filament bind 7.9µM, ALOX15 inhib 16µM (no result: PK Bst, GBA activity)
Cc1ccc(NC(=O)c2ccc3ccccc3n2)nc1	PK Bst 6.9, GBA activity inconclusive
CCCc1ncc(C(=O)c2ccc(OC)cc2)n1C	ALOX15 inhib 10µM (no result: PK Bst)
COCCCNC(=O)CCC(=O)Nc1ccc2nc(N3CCOCC3)cc(C)c2c1	GBA activity 6.8
O=C(c1n[nH]c2ccccc12)N1CCN(S(=O)(=O)c2ccc3ccccc3c2)CC1	PK Bst 9.2 (no result: GBA activity)
Cc1cc(C)c2c(c1)-c1c(ssc1=S)C(C)(C)N2C(=O)CSc1nncn1C	Tau filament bind 2µM, ALOX15 inhib inconclusive (no result: PK Bst, GBA activity)
COCC(C)NC(=O)c1cc(-c2cccc(OC)c2)on1 (stereo unspecified)	none (no result: PK Bst)
COc1ccc(OC)c(NC(=O)C2CCC(CNc3c(N4CCC(C)CC4)c(=O)c3=O)CC2)c1 (stereo unspecified)	Tau filament bind 3.2µM (no result: USP2a inhib, PK Bst, GBA activity)
CCOC(=O)C1CCN(c2nc3cc(OC)ccc3cc2C#N)CC1	Hsp90 Hop PPI 25µM
Cc1noc(C)c1S(=O)(=O)Nc1ccc(C(=O)NC2CCCCC2)cc1	GBA activity 4.1
CCc1cc2c(NCc3ccco3)ncnc2s1	none (no result: PK Bst, GBA activity)
Cc1ccc(N=c2oc3cc(O)ccc3cc2C(N)=O)cc1	PK Bst 9.3, ALOX15 inhib inconclusive, GBA activity inconclusive
Cc1cc(N2CCOCC2)nc2ccc(NC(=O)C3CCC(C)CC3)cc12 (stereo unspecified)	GBA activity 0.061
CCCCCCCCCCCCOS(=O)(=O)O	none (no result: USP2a inhib, PK Bst, GBA activity)
Nc1ccc(C2CCCc3nonc32)c2nonc12 (stereo unspecified)	Tau filament bind 25µM, Hsp90 Hop PPI inconclusive, ALOX15 inhib 7.9µM (no result: PK Bst, GBA activity)
CCOC(=O)c1[nH]cnc1C(=O)O	Hsp90 Hop PPI 25µM (no result: USP2a inhib)
COc1ccc(NC(=O)c2ccc(NS(=O)(=O)c3c(C)noc3C)cc2)cc1OC	GBA activity 0.29
O=C(CCCC(=O)N(CC(=O)NC1CCCC1)Cc1ccc2c(c1)OCO2)Nc1ccccn1	none
Clc1ccc(-n2ncc3c(NCc4ccco4)ncnc32)cc1	PK Bst 7.6 (no result: Tau filament bind, USP2a inhib, Hsp90 Hop PPI, ALOX15 inhib, GBA activity)
Cc1ccc2nsnc2c1S(=O)(=O)Nc1cccc2nsnc12	none
CC(C)C[C@H](NC(=O)[C@@H](NC(=O)N[C@@H](Cc1ccccc1)C(=O)O)[C@H]1CCN=C(N)N1)C(=O)N[C@H](C=O)Cc1ccccc1	Tau filament bind inconclusive (no result: USP2a inhib, PK Bst, ALOX15 inhib, GBA activity)
COc1ccc(N=c2oc3cc(O)ccc3cc2C(=O)NCC2CCCO2)cc1 (stereo unspecified)	none
COc1ccc(C(=O)c2cnc(C(C)C)n2C)cc1	none (no result: PK Bst, GBA activity)
COC(=O)c1ccccc1NC(=O)C(C)Oc1ccccc1 (stereo unspecified)	Hsp90 Hop PPI inconclusive
CC(C)COc1ccc(-c2nnc(-c3ccco3)o2)cc1	PK Bst 9.5
CCCCNC(=O)CCC(=O)Nc1ccc2nc(N3CCOCC3)cc(C)c2c1	GBA activity 3.8 (no result: PK Bst)
Cc1ccc(C)c(NS(=O)(=O)c2c(C)ccc3nsnc23)c1	Tau filament bind 13µM (no result: USP2a inhib)
CN(C(=O)c1ccccc1)c1nc2ccccc2s1	PK Bst 8.5
CC(C)C[C@@H](CC(=O)N[C@@H](CCC(=O)O)CC(=O)O)NC(=O)[C@@H]1CNCC[C@H]1NC(=O)C[C@@H](NC(=O)C[C@H](Cc1c[nH]c2ccccc12)NC(=O)[C@@H]1CNCC[C@H]1N)C(C)C	none (no result: USP2a inhib, PK Bst, ALOX15 inhib, GBA activity)
O=C(Nc1ccc(-c2noc(CCc3ccccc3)n2)cc1)c1cccnc1	GBA activity 14
Cc1noc(C)c1S(=O)(=O)Nc1ccc(C(=O)NCCc2ccccc2)cc1	GBA activity 1.6
N#Cc1c(NC(=O)CSc2nnc(-c3ccccc3O)n2-c2ccccc2)sc2c1CCCC2	GBA activity 10
O=C(NCCN1CCN(c2ccccc2)CC1)c1cccn2c(=O)c3cc(Cl)ccc3nc12	Tau filament bind 16µM
CCSc1ccccc1C(=O)N1CCN(c2ccccc2F)CC1	none
O=C1c2ccccc2-c2nccnc21	none (no result: PK Bst)
O=C(Nc1ccccc1C(=O)O)c1ccc2ccccc2n1	none (no result: Tau filament bind, USP2a inhib, Hsp90 Hop PPI, PK Bst, GBA activity)
COc1ccc(-n2ncc3c(NCc4ccco4)ncnc32)cc1	none (no result: Tau filament bind, USP2a inhib, Hsp90 Hop PPI, PK Bst, GBA activity)
Cc1cnc(C(=O)N2CCN(S(=O)(=O)c3ccc4ccccc4c3)CC2)cn1	none (no result: PK Bst)
O=C(O)c1cc(S(=O)(=O)Nc2ccc3c(c2)OCCO3)c(Cl)cc1Cl	none (no result: USP2a inhib, PK Bst, GBA activity)
Cc1ccc(-n2c(SCn3nnc4ccccc4c3=O)nnc2-c2cccnc2)c(C)c1	Tau filament bind 16µM (no result: GBA activity)
CC(=O)Oc1ccc(NC(=O)Cc2ccccc2)cc1	none
Cn1c(CSCc2ccc(Cl)c(Cl)c2)nnc1SCC(=O)Nc1nccs1	none
COc1ccc(C=Nc2c(O)ccc3ccccc23)cc1OC	Tau filament bind 4µM (no result: USP2a inhib, PK Bst, GBA activity)
Cc1ccc(NC(=O)c2ccc(NS(=O)(=O)c3c(C)noc3C)cc2)cc1C	GBA activity 11
CC(C)OCC(O)CN (stereo unspecified)	none
CCCOc1ccc(-c2nnc(-c3ccco3)o2)cc1	PK Bst 3.4
Cc1ccccc1C(=O)Nc1ccc(Cl)cn1	ALOX15 inhib inconclusive (no result: PK Bst, GBA activity)
CCOC(=O)C1CCCN(C(=O)N2CCOCC2)C1 (stereo unspecified)	none (no result: PK Bst, GBA activity)
